# Data reported in PMC7862700, “An all-to-all approach to the identification of sequence-specific readers for epigenetic DNA modifications on cytosine”.
# Experiments:
# Assay in all cases: DAPPL (digital affinity profiling via proximity ligation, sequencing); 10 mM Tris-HCl pH 7.5, 50 mM NaCl, 1 mM DTT, 4% glycerol, room temperature, 30 min; GST-TFs on glutathione beads, 16-mer random dsDNA library, 0.1% formaldehyde crosslink after washing; high values mean tight binding
# FLI1 = target: T1, FLI1 (Homo sapiens, UniProt Q01543 1-452); details: protein: recombinant; tags: N-terminal GST; dsDNA, one strand shown
# T1 sequence: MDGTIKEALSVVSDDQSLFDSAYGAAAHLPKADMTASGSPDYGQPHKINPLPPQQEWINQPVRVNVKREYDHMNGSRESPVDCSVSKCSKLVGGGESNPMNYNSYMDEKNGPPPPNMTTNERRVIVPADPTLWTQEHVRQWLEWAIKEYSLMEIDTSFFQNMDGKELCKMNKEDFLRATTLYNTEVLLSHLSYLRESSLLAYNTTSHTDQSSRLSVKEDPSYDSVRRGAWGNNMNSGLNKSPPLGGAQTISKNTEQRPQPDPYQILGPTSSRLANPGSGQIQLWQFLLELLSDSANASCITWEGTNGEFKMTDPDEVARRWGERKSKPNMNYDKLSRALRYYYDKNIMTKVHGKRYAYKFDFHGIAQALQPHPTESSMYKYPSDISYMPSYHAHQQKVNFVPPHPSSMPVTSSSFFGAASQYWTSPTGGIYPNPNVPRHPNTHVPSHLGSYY
# Summary of the method: (§1)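 A tag-only sample was pooled with DNA-barcoded human transcription factors that had been expressed in yeast as GST fusions and captured on glutathione beads. The pools were incubated for 30 min at room temperature with 200 nmole of a random double-stranded 16-mer DNA library in Tris/NaCl/DTT/glycerol buffer, then washed, crosslinked with 0.1% formaldehyde, proximity-ligated (BsaI/T4 ligase, 1 h, 37 °C), PCR-amplified and sequenced on an Illumina NextSeq500. Binding signal is each hexamer's read frequency for a factor divided by its frequency for the tag-only sample.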
# ELK1 = target: T2, ELK1 (Homo sapiens, UniProt P19419 1-428); details: protein: recombinant; tags: N-terminal GST; dsDNA, one strand shown
# T2 sequence: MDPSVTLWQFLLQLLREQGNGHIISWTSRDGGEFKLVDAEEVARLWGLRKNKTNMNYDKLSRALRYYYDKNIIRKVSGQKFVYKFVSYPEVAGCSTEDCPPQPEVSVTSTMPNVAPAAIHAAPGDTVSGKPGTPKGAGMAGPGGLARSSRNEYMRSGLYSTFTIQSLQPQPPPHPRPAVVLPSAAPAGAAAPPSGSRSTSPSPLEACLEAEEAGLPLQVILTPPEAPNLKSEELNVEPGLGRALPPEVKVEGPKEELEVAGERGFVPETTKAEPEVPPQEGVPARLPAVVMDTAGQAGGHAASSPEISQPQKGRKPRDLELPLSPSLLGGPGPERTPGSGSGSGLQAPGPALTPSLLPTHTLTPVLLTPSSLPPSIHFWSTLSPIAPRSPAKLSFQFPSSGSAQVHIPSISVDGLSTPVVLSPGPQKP
# Summary of the method: as §1
# GABPA = target: T3, GABPA (Homo sapiens, UniProt Q06546 1-454); details: protein: recombinant; tags: N-terminal GST; dsDNA, one strand shown
# T3 sequence: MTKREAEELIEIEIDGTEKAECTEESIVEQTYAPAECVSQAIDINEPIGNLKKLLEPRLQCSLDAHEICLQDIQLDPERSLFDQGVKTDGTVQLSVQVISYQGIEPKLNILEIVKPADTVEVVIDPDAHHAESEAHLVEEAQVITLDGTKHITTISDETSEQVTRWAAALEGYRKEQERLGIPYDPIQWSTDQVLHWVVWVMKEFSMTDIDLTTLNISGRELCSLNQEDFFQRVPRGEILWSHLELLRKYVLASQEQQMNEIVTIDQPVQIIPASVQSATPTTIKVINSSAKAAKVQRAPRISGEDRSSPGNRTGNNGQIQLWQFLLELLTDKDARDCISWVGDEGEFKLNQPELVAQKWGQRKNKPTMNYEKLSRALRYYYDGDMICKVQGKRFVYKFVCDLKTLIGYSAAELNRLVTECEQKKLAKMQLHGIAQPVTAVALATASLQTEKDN
# Summary of the method: as §1
# ERG = target: T4, ERG (Homo sapiens, UniProt P11308 1-479); details: protein: recombinant; tags: N-terminal GST; dsDNA, one strand shown
# T4 sequence: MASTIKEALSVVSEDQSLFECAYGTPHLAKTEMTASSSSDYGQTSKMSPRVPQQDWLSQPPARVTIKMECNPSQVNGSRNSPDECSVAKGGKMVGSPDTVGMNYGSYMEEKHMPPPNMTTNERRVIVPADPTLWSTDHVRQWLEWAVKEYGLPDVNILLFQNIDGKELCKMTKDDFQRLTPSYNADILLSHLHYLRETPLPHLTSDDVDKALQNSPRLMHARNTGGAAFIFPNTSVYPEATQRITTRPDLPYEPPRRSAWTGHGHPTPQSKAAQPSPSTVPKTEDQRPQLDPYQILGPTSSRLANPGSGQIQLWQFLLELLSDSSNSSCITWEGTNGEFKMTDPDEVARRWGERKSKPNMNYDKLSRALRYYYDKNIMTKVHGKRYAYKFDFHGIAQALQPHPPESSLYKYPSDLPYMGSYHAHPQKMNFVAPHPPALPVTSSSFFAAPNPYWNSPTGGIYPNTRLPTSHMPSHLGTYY
# Summary of the method: as §1
# ELF1 = ELF1 (Homo sapiens, UniProt P32519 1-619); details: protein: recombinant; tags: N-terminal GST; dsDNA, one strand shown
# Summary of the method: as §1
# EHF = target: T5, EHF (Homo sapiens, UniProt Q9NZC4 1-300); details: protein: recombinant; tags: N-terminal GST; dsDNA, one strand shown
# T5 sequence: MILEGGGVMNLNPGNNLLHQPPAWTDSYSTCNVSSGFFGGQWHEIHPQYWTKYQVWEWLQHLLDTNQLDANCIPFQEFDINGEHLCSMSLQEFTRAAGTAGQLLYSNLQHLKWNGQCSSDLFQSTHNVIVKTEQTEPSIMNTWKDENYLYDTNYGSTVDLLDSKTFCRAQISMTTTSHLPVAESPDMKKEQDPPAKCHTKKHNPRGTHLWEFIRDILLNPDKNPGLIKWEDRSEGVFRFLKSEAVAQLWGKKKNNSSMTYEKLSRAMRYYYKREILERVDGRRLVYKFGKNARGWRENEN
# Summary of the method: as §1
# SPI1 = SPI1 (Homo sapiens, UniProt P17947 1-270); details: protein: recombinant; tags: N-terminal GST; dsDNA, one strand shown
# Summary of the method: as §1
# SPIB = SPIB (Homo sapiens, UniProt Q01892 1-262); details: protein: recombinant; tags: N-terminal GST; dsDNA, one strand shown
# Summary of the method: as §1
# ELK3 = target: T6, ELK3 (Homo sapiens, UniProt P41970 1-407); details: protein: recombinant; tags: N-terminal GST; dsDNA, one strand shown
# T6 sequence: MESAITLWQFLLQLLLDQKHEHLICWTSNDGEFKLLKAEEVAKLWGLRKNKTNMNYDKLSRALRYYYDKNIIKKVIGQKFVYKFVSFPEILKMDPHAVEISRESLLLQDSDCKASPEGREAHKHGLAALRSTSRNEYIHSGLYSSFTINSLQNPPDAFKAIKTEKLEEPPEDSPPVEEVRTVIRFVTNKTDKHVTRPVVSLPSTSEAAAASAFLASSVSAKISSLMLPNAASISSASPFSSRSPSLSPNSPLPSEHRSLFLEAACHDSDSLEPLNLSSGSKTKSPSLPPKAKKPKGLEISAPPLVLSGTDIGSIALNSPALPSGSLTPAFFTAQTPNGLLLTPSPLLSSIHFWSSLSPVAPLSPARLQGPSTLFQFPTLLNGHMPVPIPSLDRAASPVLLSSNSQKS
# Summary of the method: as §1
# FEV = target: T7, FEV (Homo sapiens, UniProt Q99581 1-238); details: protein: recombinant; tags: N-terminal GST; dsDNA, one strand shown
# T7 sequence: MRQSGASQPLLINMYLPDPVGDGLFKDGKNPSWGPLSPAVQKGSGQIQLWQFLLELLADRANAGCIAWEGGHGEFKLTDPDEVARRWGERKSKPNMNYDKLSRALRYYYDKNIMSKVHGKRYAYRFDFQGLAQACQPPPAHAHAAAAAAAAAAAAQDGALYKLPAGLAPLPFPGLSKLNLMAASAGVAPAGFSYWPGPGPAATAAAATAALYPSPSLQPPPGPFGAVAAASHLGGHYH
# Summary of the method: as §1
# ETV5 = ETV5 (Homo sapiens, UniProt P41161 1-510); details: protein: recombinant; tags: N-terminal GST; dsDNA, one strand shown
# Summary of the method: as §1
# HSF1 = HSF1 (Homo sapiens, UniProt Q00613 1-529); details: protein: recombinant; tags: N-terminal GST; chain copies: 3; dsDNA, one strand shown
# Summary of the method: as §1
# SPIC = target: T8, SPIC (Homo sapiens, UniProt Q8N5J4 1-248); details: protein: recombinant; tags: N-terminal GST; dsDNA, one strand shown
# T8 sequence: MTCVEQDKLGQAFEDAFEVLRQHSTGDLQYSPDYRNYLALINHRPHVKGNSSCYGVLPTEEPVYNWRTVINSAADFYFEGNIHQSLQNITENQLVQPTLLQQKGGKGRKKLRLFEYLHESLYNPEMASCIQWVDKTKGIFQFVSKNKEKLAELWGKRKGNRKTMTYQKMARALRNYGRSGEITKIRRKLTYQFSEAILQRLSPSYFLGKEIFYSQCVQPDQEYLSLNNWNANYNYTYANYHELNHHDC
# Summary of the method: as §1
# ELF4 = ELF4 (Homo sapiens, UniProt Q99607 1-663); details: protein: recombinant; tags: N-terminal GST; dsDNA, one strand shown
# Summary of the method: as §1
# ELK4 = target: T9, ELK4 (Homo sapiens, UniProt P28324-2 1-405); details: protein: recombinant; tags: N-terminal GST; dsDNA, one strand shown
# T9 sequence: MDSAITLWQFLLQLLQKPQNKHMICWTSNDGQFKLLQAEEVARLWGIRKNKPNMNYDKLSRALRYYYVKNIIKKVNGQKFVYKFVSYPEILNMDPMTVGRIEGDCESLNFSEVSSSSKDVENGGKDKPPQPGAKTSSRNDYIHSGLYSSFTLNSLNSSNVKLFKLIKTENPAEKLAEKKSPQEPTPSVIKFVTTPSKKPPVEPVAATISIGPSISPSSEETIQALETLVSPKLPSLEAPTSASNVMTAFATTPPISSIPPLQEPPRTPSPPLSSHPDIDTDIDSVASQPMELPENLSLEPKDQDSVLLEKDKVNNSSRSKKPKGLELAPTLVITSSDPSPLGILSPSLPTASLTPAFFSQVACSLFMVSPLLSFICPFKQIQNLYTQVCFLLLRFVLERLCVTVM
# Summary of the method: as §1
# ETV2 = target: T10, ETV2 (Homo sapiens, UniProt O00321 1-342); details: protein: recombinant; tags: N-terminal GST; dsDNA, one strand shown
# T10 sequence: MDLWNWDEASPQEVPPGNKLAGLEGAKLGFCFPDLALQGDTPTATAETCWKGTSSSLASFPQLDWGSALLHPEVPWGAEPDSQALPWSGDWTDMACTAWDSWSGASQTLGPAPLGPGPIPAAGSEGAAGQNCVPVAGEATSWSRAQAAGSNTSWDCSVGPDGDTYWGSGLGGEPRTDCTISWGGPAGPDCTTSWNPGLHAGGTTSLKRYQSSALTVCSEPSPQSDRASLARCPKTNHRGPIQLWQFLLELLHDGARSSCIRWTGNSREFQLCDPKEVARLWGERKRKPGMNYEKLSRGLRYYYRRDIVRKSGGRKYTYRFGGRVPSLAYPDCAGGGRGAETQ
# Summary of the method: as §1
# ELF3 = target: T11, ELF3 (Homo sapiens, UniProt P78545 1-371); details: protein: recombinant; tags: N-terminal GST; dsDNA, one strand shown
# T11 sequence: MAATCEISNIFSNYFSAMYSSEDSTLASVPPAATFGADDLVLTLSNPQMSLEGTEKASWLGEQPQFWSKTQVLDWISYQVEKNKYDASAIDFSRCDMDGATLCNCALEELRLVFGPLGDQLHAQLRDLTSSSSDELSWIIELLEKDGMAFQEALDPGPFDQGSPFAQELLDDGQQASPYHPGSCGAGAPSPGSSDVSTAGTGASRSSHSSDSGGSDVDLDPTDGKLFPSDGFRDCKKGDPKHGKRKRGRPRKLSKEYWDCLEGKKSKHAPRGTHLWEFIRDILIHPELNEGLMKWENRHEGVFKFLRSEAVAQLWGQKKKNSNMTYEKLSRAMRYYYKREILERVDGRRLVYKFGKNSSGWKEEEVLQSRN
# Summary of the method: as §1
# CRX = CRX (Homo sapiens, UniProt O43186 1-299); details: protein: recombinant; tags: N-terminal GST; dsDNA, one strand shown
# Summary of the method: as §1
# ETV1 = ETV1 (Homo sapiens, UniProt P50549 1-477); details: protein: recombinant; tags: N-terminal GST; dsDNA, one strand shown
# Summary of the method: as §1
# Sequence of SPIB (Q01892 whole entry): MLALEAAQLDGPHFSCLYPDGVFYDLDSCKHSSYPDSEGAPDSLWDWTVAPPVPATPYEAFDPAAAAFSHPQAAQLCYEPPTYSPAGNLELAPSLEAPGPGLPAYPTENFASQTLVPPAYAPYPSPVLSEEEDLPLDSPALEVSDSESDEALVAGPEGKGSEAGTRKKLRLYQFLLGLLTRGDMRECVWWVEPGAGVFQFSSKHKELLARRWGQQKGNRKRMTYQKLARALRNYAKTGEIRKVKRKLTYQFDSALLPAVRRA
# Sequence of ETV5 (P41161 whole entry): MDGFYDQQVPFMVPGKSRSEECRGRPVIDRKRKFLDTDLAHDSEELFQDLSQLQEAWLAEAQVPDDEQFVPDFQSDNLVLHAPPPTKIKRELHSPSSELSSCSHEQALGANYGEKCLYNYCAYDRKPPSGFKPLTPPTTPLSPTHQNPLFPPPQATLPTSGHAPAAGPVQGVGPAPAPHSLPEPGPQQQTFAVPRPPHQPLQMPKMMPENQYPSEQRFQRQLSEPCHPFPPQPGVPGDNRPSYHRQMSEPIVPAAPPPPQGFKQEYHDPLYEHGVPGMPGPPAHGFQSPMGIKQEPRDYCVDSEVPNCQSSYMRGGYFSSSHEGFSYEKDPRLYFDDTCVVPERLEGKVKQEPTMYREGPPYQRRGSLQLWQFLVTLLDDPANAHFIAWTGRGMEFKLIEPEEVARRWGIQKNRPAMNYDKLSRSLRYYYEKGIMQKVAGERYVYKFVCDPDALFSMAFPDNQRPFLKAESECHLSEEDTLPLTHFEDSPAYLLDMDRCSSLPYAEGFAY
# Sequence of CRX (O43186 whole entry): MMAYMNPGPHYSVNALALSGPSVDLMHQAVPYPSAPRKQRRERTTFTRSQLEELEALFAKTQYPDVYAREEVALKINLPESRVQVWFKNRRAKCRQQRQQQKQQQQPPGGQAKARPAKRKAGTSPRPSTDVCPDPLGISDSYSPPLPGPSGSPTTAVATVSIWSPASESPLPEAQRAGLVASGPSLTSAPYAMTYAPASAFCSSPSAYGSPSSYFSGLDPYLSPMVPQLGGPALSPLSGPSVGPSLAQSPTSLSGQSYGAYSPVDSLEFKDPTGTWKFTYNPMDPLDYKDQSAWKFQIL
# Sequence of ELF1 (P32519 whole entry): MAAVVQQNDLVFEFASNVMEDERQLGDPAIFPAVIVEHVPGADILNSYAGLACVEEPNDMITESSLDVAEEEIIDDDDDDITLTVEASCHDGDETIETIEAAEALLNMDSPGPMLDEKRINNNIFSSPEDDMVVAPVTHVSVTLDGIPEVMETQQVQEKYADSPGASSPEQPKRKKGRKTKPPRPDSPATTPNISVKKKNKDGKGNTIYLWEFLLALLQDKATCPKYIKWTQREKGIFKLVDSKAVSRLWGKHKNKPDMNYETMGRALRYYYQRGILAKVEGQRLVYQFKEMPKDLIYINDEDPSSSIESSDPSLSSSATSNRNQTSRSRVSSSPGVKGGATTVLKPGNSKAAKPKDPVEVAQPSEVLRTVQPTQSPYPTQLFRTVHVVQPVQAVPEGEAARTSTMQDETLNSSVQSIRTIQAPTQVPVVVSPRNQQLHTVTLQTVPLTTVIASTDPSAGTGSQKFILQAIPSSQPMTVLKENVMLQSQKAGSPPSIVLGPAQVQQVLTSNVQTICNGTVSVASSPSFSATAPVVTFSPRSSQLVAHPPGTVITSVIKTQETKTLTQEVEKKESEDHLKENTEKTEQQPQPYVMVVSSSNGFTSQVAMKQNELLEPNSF
# Sequence of ELF4 (Q99607 whole entry): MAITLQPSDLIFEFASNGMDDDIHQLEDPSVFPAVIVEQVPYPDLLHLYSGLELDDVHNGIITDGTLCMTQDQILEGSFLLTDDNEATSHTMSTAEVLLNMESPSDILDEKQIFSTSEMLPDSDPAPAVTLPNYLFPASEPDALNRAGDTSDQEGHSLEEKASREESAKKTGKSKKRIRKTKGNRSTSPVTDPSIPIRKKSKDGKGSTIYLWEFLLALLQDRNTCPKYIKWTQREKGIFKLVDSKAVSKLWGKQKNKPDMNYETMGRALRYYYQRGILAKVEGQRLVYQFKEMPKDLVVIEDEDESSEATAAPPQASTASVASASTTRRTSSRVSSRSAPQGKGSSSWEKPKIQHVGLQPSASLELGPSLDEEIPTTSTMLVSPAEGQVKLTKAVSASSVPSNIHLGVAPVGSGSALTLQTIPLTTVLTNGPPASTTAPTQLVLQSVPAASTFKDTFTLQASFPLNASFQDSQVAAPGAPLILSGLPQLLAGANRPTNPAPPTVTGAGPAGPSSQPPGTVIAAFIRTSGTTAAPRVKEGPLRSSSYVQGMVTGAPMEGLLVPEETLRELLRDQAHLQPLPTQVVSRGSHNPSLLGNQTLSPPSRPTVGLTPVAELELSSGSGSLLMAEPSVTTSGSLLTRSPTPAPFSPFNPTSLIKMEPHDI
# Sequence of HSF1 (Q00613 whole entry): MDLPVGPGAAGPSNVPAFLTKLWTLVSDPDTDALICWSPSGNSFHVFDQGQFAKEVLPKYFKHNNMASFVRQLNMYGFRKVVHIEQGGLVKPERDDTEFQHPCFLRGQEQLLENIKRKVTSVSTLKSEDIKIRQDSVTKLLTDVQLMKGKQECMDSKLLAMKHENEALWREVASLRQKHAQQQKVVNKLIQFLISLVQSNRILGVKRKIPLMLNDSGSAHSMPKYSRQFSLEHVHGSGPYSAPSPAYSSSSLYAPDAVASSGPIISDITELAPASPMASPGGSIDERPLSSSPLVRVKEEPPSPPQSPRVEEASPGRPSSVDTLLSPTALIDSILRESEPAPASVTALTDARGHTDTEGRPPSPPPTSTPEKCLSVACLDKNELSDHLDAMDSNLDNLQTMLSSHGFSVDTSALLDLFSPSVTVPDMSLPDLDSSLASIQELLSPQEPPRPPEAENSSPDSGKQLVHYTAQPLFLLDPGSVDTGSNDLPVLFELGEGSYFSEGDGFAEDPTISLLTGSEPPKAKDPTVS
# Sequence of ETV1 (P50549 whole entry): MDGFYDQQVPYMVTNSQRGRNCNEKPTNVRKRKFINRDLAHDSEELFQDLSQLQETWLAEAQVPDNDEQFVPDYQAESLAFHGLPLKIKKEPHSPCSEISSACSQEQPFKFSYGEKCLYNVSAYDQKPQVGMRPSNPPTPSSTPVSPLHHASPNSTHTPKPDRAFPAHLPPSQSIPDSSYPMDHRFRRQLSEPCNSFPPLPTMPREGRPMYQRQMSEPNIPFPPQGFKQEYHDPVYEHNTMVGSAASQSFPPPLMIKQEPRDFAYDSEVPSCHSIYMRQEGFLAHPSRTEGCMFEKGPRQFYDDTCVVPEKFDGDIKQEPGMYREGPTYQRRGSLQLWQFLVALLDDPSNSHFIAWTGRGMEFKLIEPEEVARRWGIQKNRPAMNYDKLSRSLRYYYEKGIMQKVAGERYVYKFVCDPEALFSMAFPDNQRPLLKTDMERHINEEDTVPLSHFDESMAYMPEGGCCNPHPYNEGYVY
sequence,measurement,setting,value
TCTCGC,binding signal,FLI1,"1.82 fold enrichment (6-mer frequency, TF over GST control)"
same,binding signal,ELK1,"1.75 fold enrichment (6-mer frequency, TF over GST control)"
same,binding signal,GABPA,"1.88 fold enrichment (6-mer frequency, TF over GST control)"
same,binding signal,ERG,"1.72 fold enrichment (6-mer frequency, TF over GST control)"
same,binding signal,ELF1,"1.77 fold enrichment (6-mer frequency, TF over GST control)"
same,binding signal,EHF,"1.65 fold enrichment (6-mer frequency, TF over GST control)"
same,binding signal,SPI1,"1.69 fold enrichment (6-mer frequency, TF over GST control)"
same,binding signal,SPIB,"1.64 fold enrichment (6-mer frequency, TF over GST control)"
same,binding signal,ELK3,"1.72 fold enrichment (6-mer frequency, TF over GST control)"
same,binding signal,FEV,"1.64 fold enrichment (6-mer frequency, TF over GST control)"
same,binding signal,ETV5,"1.6 fold enrichment (6-mer frequency, TF over GST control)"
same,binding signal,HSF1,"2.5 fold enrichment (6-mer frequency, TF over GST control)"
same,binding signal,SPIC,"1.4 fold enrichment (6-mer frequency, TF over GST control)"
same,binding signal,ELF4,"1.75 fold enrichment (6-mer frequency, TF over GST control)"
same,binding signal,ELK4,"1.76 fold enrichment (6-mer frequency, TF over GST control)"
same,binding signal,ETV2,"1.96 fold enrichment (6-mer frequency, TF over GST control)"
same,binding signal,ELF3,"1.88 fold enrichment (6-mer frequency, TF over GST control)"
same,binding signal,CRX,"1.84 fold enrichment (6-mer frequency, TF over GST control)"
same,binding signal,ETV1,"1.75 fold enrichment (6-mer frequency, TF over GST control)"
